Among the data in ChEMBL document CHEMBL1961873, “Compounds: GSK PKIS; Assays: Nanosyn kinase panel” (2012) are inhibition values, retold here.

In assay [1] the target is T1, Inhibitor of nuclear factor kappa-B kinase subunit epsilon (Homo sapiens) (UniProt Q14164).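 Further: reported values are averaged percent inhibition figures against human IKKε.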
T1 sequence (whole entry): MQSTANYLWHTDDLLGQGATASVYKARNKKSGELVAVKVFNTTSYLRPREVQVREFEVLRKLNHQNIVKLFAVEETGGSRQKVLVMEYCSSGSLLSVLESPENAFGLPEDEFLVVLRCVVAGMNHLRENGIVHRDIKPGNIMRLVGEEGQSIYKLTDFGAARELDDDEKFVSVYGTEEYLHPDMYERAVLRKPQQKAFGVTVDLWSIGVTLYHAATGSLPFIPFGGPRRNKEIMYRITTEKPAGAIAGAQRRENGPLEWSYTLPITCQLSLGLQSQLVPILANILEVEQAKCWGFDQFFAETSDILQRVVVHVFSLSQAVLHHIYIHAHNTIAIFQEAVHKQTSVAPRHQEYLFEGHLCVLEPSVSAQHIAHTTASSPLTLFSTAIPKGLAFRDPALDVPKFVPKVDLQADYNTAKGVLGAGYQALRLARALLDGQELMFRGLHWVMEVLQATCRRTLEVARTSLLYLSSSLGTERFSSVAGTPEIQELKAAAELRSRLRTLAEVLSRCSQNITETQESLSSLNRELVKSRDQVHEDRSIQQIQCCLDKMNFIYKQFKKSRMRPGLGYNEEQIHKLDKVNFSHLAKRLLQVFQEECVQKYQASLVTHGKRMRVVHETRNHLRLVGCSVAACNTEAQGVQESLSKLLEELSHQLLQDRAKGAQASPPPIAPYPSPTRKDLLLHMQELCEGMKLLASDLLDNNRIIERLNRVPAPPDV
Particulars: at 1 µM.

The target in assay [2] is T2, Serine/threonine-protein kinase Nek1 (Homo sapiens) (UniProt Q96PY6).
T2 sequence (whole entry): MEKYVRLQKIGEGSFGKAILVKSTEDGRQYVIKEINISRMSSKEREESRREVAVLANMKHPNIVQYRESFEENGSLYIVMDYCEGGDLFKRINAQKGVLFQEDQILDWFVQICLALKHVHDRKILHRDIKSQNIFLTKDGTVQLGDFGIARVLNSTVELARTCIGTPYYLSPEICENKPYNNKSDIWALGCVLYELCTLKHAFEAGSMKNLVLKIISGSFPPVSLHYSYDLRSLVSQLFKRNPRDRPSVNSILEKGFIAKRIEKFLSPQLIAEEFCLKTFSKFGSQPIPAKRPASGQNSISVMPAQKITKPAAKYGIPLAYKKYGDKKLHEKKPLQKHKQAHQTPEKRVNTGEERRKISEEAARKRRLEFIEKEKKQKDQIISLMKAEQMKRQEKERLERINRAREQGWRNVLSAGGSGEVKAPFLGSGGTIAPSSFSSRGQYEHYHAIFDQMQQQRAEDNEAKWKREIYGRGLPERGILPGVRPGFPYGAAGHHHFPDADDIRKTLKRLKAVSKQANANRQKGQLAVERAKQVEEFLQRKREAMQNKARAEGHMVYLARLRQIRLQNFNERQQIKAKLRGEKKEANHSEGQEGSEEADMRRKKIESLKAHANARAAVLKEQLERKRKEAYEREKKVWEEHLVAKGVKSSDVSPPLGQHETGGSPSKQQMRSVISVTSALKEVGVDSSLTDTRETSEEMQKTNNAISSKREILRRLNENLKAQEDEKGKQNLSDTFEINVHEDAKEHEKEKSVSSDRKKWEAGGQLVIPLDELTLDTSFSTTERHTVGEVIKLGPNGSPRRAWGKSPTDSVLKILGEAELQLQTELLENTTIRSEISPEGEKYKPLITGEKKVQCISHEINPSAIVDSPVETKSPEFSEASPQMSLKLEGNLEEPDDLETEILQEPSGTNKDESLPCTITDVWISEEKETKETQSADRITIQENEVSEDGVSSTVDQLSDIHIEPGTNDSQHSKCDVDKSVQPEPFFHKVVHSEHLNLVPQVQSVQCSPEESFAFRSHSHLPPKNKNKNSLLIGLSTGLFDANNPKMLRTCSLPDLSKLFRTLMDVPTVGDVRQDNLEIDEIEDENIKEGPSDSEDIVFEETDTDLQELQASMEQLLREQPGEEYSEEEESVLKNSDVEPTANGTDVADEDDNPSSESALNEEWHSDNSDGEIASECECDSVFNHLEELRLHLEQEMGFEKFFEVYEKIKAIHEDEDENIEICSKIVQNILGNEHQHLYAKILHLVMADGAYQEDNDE
The conditions noted are these: at 0.1 µM.

The target in assay [3] is T2, Serine/threonine-protein kinase Nek1 (Homo sapiens). Particulars: at 1 µM.
Assay [4] concerns the target T3, Serine/threonine-protein kinase Nek2 (Homo sapiens) (UniProt P51955).
T3 sequence (whole entry): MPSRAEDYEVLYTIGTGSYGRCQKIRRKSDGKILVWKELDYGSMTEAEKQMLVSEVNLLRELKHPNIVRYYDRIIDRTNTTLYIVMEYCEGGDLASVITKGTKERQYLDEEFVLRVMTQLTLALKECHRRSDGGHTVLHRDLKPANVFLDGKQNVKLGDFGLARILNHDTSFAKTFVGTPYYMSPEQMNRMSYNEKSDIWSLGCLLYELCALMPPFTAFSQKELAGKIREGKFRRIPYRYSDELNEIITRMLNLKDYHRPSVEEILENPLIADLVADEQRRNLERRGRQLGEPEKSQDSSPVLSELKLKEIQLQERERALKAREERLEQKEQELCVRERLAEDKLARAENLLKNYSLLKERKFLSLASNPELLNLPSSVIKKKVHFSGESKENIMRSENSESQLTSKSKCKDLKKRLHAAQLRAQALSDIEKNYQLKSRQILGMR
Particulars: at 0.1 µM.

Assay [5] concerns the target T3, Serine/threonine-protein kinase Nek2 (Homo sapiens). Particulars: at 1 µM.
For assay [6], the target named is Serine/threonine-protein kinase Nek6 (Homo sapiens) (UniProt Q9HC98). The conditions noted are these: at 0.1 µM.
For assay [7] the target is unchanged. Particulars: at 1 µM.
Assay [8] addresses Serine/threonine-protein kinase Nek7 (Homo sapiens) (UniProt Q8TDX7). The conditions noted are these: at 0.1 µM.
Assay [9] has the same target. The conditions noted are these: at 1 µM.
Assay [10] has as its target T4, Serine/threonine-protein kinase Nek9 (Homo sapiens) (UniProt Q8TD19).
T4 sequence (whole entry): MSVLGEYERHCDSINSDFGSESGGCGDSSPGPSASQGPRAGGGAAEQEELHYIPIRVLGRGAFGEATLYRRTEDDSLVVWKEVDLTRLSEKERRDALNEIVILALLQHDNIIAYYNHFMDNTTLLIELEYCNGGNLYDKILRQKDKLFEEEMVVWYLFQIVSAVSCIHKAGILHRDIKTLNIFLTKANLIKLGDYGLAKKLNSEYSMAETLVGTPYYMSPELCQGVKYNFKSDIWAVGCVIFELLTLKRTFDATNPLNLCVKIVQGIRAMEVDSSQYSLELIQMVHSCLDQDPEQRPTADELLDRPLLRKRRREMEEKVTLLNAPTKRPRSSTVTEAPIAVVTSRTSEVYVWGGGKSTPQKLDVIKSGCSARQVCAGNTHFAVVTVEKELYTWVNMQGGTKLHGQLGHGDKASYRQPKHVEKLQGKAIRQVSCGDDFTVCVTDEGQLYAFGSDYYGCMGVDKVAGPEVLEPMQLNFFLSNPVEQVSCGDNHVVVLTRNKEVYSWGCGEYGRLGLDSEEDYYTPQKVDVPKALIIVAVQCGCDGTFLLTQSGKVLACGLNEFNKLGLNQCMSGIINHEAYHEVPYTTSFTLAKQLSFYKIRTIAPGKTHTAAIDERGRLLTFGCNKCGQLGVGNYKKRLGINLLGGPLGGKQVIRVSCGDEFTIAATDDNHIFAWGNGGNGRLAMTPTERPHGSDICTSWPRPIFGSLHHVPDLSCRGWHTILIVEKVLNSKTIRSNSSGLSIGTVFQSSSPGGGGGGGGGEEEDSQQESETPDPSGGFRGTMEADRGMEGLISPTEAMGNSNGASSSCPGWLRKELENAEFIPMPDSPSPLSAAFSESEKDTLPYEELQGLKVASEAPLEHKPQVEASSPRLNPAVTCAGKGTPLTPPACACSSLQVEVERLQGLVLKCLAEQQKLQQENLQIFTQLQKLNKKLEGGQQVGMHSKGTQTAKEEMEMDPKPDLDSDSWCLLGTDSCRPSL
The conditions noted are these: at 0.1 µM.

Assay [11] deals with T4, Serine/threonine-protein kinase Nek9 (Homo sapiens). The conditions noted are these: at 1 µM.
For assay [12], the target named is Serine/threonine-protein kinase PLK1 (Homo sapiens) (UniProt P53350). Particulars: at 0.1 µM.
Assay [13] shares this target. The conditions noted are these: at 1 µM.
The target of assay [14] is T5, Dual specificity protein kinase TTK (Homo sapiens) (UniProt P33981).
T5 sequence (whole entry): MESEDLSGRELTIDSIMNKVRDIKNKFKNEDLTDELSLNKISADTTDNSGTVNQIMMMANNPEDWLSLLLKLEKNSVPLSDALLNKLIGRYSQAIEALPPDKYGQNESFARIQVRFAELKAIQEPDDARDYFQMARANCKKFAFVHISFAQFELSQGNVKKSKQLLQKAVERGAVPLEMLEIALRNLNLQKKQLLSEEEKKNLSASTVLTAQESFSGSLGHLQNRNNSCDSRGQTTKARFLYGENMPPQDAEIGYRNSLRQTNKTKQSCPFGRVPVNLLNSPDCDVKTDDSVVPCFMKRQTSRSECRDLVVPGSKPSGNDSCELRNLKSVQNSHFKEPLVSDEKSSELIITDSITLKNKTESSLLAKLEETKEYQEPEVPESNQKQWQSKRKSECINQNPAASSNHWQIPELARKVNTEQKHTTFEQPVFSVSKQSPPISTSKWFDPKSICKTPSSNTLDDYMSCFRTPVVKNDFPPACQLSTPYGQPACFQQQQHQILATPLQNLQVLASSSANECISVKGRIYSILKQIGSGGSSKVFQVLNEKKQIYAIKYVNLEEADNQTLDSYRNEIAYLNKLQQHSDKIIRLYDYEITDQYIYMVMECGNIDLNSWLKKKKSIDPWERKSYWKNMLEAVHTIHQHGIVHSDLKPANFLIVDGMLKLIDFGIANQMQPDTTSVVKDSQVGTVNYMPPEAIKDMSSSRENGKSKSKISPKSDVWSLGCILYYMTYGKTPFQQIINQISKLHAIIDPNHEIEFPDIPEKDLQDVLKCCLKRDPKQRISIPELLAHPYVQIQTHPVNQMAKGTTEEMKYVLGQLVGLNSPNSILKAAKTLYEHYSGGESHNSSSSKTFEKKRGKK
The conditions noted are these: at 0.1 µM.

Assay [15] deals with T6, Receptor-type tyrosine-protein kinase FLT3 (Homo sapiens), P36888 [D835Y].
T6 sequence (whole entry): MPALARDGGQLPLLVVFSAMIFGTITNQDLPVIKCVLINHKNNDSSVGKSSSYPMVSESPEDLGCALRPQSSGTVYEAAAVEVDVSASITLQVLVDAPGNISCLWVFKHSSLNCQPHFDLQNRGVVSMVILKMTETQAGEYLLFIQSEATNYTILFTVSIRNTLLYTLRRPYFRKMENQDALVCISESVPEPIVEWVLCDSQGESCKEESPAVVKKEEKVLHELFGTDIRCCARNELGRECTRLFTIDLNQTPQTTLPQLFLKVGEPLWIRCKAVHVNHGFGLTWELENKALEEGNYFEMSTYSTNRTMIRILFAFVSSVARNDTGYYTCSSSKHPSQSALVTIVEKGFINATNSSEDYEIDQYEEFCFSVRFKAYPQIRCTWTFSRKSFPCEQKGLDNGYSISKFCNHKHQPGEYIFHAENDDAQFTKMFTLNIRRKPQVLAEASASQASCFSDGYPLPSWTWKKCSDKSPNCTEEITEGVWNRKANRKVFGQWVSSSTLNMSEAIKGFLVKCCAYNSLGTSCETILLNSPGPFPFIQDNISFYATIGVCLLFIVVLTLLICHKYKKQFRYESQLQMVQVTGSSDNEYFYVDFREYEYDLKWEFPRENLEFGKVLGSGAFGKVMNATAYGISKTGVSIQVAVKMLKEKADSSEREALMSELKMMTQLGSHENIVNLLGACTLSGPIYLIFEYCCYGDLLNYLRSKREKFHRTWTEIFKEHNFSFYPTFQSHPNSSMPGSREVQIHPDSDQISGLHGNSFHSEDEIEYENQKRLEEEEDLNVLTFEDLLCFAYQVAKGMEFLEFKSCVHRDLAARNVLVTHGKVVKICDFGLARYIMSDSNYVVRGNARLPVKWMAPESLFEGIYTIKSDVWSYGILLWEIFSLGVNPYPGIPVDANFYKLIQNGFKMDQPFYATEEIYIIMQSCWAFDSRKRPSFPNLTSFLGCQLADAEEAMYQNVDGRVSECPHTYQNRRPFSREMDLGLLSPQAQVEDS
The conditions noted are these: at 1 µM.

Assay [16] addresses Vascular endothelial growth factor receptor 3 (Homo sapiens) (UniProt P35916). Particulars: at 0.1 µM.
Assay [17] shares this target. Particulars: at 1 µM.
For assay [18], the target named is Macrophage colony-stimulating factor 1 receptor (Homo sapiens) (UniProt P07333). The conditions noted are these: at 0.1 µM.
Assay [19] shares this target. Particulars: at 1 µM.
In assay [20] the target is Tyrosine-protein kinase Fyn (Homo sapiens) (UniProt P06241). The conditions noted are these: at 0.1 µM.

As a reminder, the inhibition is the drop in the measured response relative to a control, in per cent.

Serine/threonine-protein kinase Nek6 (Homo sapiens), sequence (Q9HC98 whole entry): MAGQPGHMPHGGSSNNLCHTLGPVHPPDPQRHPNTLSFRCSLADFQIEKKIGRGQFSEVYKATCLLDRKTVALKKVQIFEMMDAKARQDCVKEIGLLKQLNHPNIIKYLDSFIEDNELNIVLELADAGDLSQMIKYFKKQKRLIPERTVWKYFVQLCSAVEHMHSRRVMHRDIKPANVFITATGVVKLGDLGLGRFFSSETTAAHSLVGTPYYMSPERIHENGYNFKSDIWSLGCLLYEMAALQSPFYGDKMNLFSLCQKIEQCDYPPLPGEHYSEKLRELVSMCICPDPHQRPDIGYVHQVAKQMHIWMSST
Serine/threonine-protein kinase Nek7 (Homo sapiens), sequence (Q8TDX7 whole entry, looked up): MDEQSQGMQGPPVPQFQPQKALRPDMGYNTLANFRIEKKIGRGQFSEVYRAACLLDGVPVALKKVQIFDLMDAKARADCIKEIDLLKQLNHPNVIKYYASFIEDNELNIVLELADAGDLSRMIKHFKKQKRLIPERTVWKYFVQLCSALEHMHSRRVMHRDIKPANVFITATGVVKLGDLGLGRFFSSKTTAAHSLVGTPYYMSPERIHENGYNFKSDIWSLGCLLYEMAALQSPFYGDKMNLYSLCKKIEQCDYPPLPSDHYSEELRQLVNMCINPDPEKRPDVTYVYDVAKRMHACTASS
Serine/threonine-protein kinase PLK1 (Homo sapiens), sequence (P53350 whole entry): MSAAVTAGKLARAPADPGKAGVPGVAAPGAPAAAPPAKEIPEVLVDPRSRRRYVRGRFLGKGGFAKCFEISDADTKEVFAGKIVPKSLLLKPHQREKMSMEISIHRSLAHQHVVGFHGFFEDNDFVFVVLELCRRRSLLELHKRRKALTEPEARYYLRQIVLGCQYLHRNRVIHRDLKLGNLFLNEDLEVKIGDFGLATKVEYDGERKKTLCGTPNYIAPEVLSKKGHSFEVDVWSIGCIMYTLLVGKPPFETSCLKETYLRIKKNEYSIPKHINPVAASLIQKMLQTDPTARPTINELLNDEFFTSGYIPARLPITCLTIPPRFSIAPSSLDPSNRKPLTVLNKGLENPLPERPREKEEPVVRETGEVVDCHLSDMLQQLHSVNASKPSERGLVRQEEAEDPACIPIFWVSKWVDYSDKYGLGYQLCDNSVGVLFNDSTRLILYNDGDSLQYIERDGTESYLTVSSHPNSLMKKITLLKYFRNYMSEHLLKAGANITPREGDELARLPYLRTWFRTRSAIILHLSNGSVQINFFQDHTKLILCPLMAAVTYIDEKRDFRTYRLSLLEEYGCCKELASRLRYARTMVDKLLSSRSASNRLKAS
Vascular endothelial growth factor receptor 3 (Homo sapiens), sequence (P35916 whole entry): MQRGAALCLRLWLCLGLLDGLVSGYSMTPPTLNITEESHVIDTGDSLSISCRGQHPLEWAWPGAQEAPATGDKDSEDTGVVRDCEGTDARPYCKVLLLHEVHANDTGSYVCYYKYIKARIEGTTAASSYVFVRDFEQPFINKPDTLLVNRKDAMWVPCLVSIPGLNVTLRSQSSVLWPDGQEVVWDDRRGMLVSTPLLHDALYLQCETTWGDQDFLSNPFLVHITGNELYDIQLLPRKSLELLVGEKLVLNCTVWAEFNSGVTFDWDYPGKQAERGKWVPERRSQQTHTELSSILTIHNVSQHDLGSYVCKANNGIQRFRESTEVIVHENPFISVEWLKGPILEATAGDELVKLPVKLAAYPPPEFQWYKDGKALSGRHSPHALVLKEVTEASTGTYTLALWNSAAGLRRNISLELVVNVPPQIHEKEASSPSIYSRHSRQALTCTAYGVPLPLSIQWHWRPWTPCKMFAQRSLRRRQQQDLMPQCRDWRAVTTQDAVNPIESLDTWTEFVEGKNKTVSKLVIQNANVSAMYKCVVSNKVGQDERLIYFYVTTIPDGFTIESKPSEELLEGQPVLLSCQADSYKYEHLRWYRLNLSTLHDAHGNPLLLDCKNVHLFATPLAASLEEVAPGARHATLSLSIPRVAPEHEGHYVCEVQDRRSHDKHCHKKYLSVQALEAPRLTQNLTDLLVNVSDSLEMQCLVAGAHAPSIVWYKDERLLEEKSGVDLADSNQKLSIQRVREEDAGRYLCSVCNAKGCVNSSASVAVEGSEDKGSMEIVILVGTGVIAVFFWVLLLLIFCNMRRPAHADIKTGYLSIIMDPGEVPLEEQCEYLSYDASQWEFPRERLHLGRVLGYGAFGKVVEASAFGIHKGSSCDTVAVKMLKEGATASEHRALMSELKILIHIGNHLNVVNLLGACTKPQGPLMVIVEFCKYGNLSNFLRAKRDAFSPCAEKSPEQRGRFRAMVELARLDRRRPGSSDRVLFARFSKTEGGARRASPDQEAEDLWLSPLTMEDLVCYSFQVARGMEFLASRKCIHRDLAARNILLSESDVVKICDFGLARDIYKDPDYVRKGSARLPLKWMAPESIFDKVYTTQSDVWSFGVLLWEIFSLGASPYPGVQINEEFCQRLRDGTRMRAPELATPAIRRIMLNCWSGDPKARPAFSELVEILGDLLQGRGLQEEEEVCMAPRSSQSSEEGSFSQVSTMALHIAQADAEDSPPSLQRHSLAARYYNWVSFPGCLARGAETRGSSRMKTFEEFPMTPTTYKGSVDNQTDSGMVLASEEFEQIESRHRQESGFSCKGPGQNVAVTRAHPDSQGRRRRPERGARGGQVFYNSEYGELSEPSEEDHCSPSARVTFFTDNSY
Macrophage colony-stimulating factor 1 receptor (Homo sapiens), sequence (P07333 whole entry): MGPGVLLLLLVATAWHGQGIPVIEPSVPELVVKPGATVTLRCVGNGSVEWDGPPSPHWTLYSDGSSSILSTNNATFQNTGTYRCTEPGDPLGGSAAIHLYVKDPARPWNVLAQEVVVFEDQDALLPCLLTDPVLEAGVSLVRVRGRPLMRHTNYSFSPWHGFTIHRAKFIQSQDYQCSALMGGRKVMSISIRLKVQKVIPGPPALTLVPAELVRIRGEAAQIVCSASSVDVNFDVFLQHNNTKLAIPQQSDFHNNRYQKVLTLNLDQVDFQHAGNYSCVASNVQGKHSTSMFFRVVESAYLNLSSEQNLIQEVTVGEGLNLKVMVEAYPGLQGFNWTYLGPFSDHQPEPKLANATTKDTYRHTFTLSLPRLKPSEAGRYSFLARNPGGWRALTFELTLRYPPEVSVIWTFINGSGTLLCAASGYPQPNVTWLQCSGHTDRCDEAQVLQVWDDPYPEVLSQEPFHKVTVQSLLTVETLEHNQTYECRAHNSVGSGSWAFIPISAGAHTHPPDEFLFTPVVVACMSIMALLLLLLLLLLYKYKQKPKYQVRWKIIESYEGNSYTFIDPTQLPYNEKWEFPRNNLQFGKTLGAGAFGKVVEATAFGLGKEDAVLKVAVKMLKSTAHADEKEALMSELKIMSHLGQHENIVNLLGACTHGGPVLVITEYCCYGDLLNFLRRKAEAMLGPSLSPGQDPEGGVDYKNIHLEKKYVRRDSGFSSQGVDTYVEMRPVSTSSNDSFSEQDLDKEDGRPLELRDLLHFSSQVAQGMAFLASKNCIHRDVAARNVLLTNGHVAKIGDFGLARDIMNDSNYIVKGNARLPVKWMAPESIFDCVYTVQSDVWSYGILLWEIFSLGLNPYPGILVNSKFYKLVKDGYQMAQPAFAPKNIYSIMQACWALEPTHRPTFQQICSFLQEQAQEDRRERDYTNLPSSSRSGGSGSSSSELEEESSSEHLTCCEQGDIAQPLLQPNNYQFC
Tyrosine-protein kinase Fyn (Homo sapiens), sequence (P06241 2-537 limits assumed): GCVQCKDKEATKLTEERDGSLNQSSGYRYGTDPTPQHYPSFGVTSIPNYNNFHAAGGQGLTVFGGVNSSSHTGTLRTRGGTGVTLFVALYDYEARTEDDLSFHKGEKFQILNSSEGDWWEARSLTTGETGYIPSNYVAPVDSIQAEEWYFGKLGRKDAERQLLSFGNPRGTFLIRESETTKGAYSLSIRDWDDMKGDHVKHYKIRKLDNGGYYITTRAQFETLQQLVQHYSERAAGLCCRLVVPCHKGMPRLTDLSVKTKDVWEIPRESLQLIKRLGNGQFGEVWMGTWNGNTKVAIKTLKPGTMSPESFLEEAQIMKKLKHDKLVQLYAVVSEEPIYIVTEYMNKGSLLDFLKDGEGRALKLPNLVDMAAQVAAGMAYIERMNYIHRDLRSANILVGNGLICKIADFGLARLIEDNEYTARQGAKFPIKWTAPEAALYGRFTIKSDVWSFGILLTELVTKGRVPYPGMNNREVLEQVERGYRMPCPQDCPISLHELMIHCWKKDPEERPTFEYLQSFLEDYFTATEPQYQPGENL

`FC(F)(F)c1ccc(-c2nn3ncccc3c2-c2ccnc(Nc3ccc4c(c3)OCCO4)n2)cc1`: the inhibition in [1] was -1.52%; in [2] it was 4.77%; in assay [3], 2.05%; in assay [4], 1.11%; in assay [5] it was 1.32%; in [6], -1.63%. Further, the inhibition in [7] is 1.37%; in assay [8], -5.04%; in [9], -5.62%; in [10] it was -5.79%; in assay [11], -0.89%; in assay [12], 0.09%. For the same compound, the inhibition in assay [13] was -1.77%; in [14] it was 3.35%; in assay [15] it was -0.25%; in [16] it was -2.47%; in [17] it was 4.74%; in [18] it was 0.29%. Moreover, the results for the inhibition in [19] and in assay [20] were 10.3% and 2.65%, respectively.
In the case of `Cc1ccc2c(c1)/C(=N/Nc1ccc(S(N)(=O)=O)cc1)C(=O)N2`, the inhibition in assay [1] was -2.89%; in [2] it was -0.29%; in assay [3], 1.65%; in assay [4] it was 0.94%; in [5], 0.07%; in assay [6], -2.33%. In addition, the inhibition in assay [7] is -1.82%; in assay [8], 2.58%; in assay [9], 2.3%; in assay [10], 2%; in [11] it was 4.02%; in assay [12], 0.67%. Besides, the inhibition in assay [13] was determined as 1.12%; in assay [14], 7.53%; in assay [15], 10.8%; in assay [16], 2.09%; in assay [17], 14.6%; in assay [18], 2.64%. Further, the inhibition in assay [19] was 16.7%; in assay [20], 1.22%.
